# AmpC inh detg – AmpC beta-lactamase inhibition with detergent present | P00811 | 0.041% of 370,000 active | AmpC hydrolysis of nitrocefin, absorbance 480 nm, 0.01% Triton | Potency, µM (highest dose often 114 µM), actives largely listed as inhibitors; further: nearly all actives have a fitted effect of over 25% in size
# Target sequence (P00811 whole entry, looked up): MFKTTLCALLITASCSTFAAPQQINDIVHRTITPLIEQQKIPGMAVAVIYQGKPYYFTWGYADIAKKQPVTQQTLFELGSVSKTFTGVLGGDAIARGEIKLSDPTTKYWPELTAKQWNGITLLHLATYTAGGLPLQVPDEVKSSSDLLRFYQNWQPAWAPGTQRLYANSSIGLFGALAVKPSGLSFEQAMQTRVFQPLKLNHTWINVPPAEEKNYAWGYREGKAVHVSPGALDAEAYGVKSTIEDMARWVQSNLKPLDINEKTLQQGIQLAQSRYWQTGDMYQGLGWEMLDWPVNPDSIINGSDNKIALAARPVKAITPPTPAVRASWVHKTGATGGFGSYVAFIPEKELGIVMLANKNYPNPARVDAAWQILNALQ
#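 AmpC (5.3 nM in the dispensed reagent) in 20 mM phosphate pH 7.0 with 0.01% (detergent screen) or 0.0001% Triton X-100 was preincubated with compounds for 15 min at room temperature. Nitrocefin was then added from an 800 uM solution, and hydrolysis was followed at 480 nm.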
# Pf growth 96h – inhibits malaria parasite growth, 96 h. P. falciparum luciferase reporter growth, 96 h. Potency, µM (highest dose often 28.7 µM), hits mostly inhibitors. 6.9% of 320,000 active
#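 Parasite growth measured via integrated firefly luciferase reporter in P. falciparum. Infected erythrocytes at 2% hematocrit, 0.05% parasitemia final were treated 96 hours at 37 C under 5% CO2, and luminescence was read.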
# Sm TGR inh – inhibitors of Schistosoma mansoni thioredoxin glutathione reductase | 3% of 360,000 active | Potency, µM (highest dose often 114 µM), actives largely listed as inhibitors | Q962Y6 | purified TGR, DTNB reduction, TNB absorbance 405 nm; further: nearly all actives have a fitted effect of over 60% in size
#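 Kinetic colorimetric format: TGR-catalysed, NADPH-driven DTNB reduction monitored via TNB absorbance. Enzyme dispensed at 20 nM; compound exposure 15 min at room temperature before reaction start.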
# AmpC no deterg – inhibitors of E. coli AmpC beta-lactamase without detergent; P00811; AmpC nitrocefin hydrolysis, absorbance 480 nm, 0.0001% Triton; Potency, µM (titrated, usually from 57.1 µM), actives largely listed as inhibitors; 0.52% of 330,000 active; further: nearly all actives have a fitted effect of over 20% in size
#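 20 mM phosphate pH 7.0 + 0.01% (detergent screen) or 0.0001% Triton X-100; 5.3 nM AmpC reagent; cpd preinc 15 min RT; nitrocefin (800 uM stock) to start; A480 q20 s × 4 min; Activity was normalised to no-enzyme and no-compound control wells.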
# SARS PLpro yeast – blocks SARS-CoV papain-like protease in a yeast assay; Potency, µM (highest dose often 32.9 µM), usual class: activators; 0.19% of 330,000 active; S. cerevisiae expressing SARS-CoV PLpro, growth rescue; calls by dose curve; further: nearly all actives have a fitted effect of over 55% in size
# Pf growth 48h – P. falciparum growth inhibition at 48 hours (one generation) | Potency, µM (titrated, usually from 28.7 µM), hits mostly inhibitors | 5.9% of 310,000 active | P. falciparum luciferase growth in erythrocytes, 48 h
#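 Read-out is firefly luciferase luminescence from an integrated reporter in P. falciparum, so falling signal marks reduced parasite growth. Infected erythrocytes were at 2% hematocrit and 0.1% parasitemia (final) in Albumax-supplemented RPMI 1640.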
# Numbers stand for hits; 0 = inactive; ? = inconclusive; - = not tested or not shown. The list is not random: actives were taken first. Their share in the collection is about 12%. Unless noted, the call rests on the fitted dose curve; in most records, active means well fitted curve in the direction sought with a large enough effect; inconclusive means small, poorly fitted or top-dose-only effect, or another doubt; inactive means no such curve, though single readings can be large; an effect the other way counts as inactive or inconclusive.
SMILES,AmpC inh detg,Pf growth 96h,Sm TGR inh,AmpC no deterg,SARS PLpro yeast,Pf growth 48h
CC(=O)C1=C(c2ccccc2)N(C(C)=O)n2c(C)nnc2S1,0,0,0,0,0,2.33µM
CCCn1c2ccccc2c2cnn(CC(=O)N3CCCC(C)C3)c(=O)c21 (stereo unspecified),0,-,0,-,-,-
Cc1noc(C)c1COc1ccc(C(=O)OC(C)C(=O)Nc2ccc(N3CCOCC3)cc2)cc1 (stereo unspecified),?,0,0,0,0,0
O=C(O)Cc1c(C(=O)O)nnn1-c1cccc(C(F)(F)F)c1,0,?,0,0,0,0
CCc1ccccc1N(CC)C(=O)C(=O)Nc1ccc2nc3n(c(=O)c2c1)CCCCC3,0,-,0,-,-,-
Cc1ccc(-c2csc3ncnc(SCC(N)=O)c23)cc1,0,0,-,0,0,0
COc1ccc(CCN2C(=O)c3[nH]nc(-c4ccccc4O)c3C2c2ccc(O)c(OC)c2)cc1 (stereo unspecified),0,-,0,-,-,-
C#CCOCCOCCOCCNc1nc(N2CCN(C(=O)[C@H](CCC(=O)O)n3cc(C(N)Cc4ccc(O)cc4)nn3)CC2)nc(N2CCN(C(=O)[C@H](CCC(=O)O)n3cc(C(N)Cc4ccc(O)cc4)nn3)CC2)n1 (stereo partly specified),0,0,?,0,0,0
CCOc1cc(C(=O)Nc2nnc(CC)s2)ccc1OCC(=O)N1CCOCC1,0,?,0,0,0,0.262µM
CCOC(=O)CSc1nnc(-c2ccco2)n1-c1ccccc1,0,0,22µM,0,0,0
Cc1cc2c(c(=O)n1Cc1cccnc1)C(c1cccs1)C(C#N)=C(N)O2 (stereo unspecified),0,?,10µM,0,0,-
Cc1cc(-n2c(C)nc3ccccc3c2=O)ccc1NC(=O)c1cccc([N+](=O)[O-])c1,0,-,0,-,-,-
COc1ccc(OC)c(C2CC(=O)N3CN(c4cccc(Cl)c4)CSC3=C2C#N)c1 (stereo unspecified),?,7.4µM,50µM,0,0,-
O=c1[nH]c2ccc(N=Cc3c(O)ccc4cc(Br)ccc34)cc2[nH]1,0,0,31.6µM,0,0,0
O=C(COC(=O)c1ccccc1Nc1ccccc1)NCc1ccccc1Cl,?,13µM,0,0,0,0
CCOC(=O)N1CCC(N2C(=O)c3ccccc3C2Nc2ccccc2C)CC1 (stereo unspecified),?,0,0,0,0,?
O=C(N/N=C(\c1ccccc1)c1cccnc1)c1cc(O)ccc1O,0,0,40µM,0,0,0
CCN(CC)S(=O)(=O)c1ccc(C)c(NC(=O)COC(=O)CN2C(=O)NC(C)(C)C2=O)c1,0,0,0,?,0,0
CC(C)C(=O)N1CCN(CCN=Cc2c(O)n(C)c(=O)n(C)c2=O)CC1,0,13.1µM,0,0,0,?
CN1/C(=C\C(=O)C[n+]2ccc(C(=O)c3ccccc3)cc2)C(C)(C)c2ccccc21,0,7.38µM,0,0,0,2.08µM
Cc1ccc(S(=O)(=O)N2CCCN(C(=O)c3cc4ccccc4[nH]3)CC2)cc1,0,11.7µM,0,0,0,?
CCc1cc(C(=O)N2CCN(S(=O)(=O)c3ccc(Cl)cc3)CC2)sc1C,0,9.3µM,0,0,0,9.3µM
CCOc1ccc(-c2c(C(=O)N/N=C(\C)c3cccnc3)nnn2-c2nonc2N)cc1,0,0,0,0,0,0
O=C(C1CCN(C2CC(=O)N(c3cccc(Cl)c3)C2=O)CC1)N1CCCC1 (stereo unspecified),?,-,22.4µM,0,0,0
COc1ccccc1NC(=O)C12CC3CC(C1)CC(c1ccc(C)cc1)(C3)C2,0,0,0,0,0,0.66µM
SMILES,AmpC inh detg,Pf growth 96h,Sm TGR inh,AmpC no deterg,SARS PLpro yeast,Pf growth 48h
CC(=O)Oc1ccc(-c2csnn2)cc1,0,0,0,0,0,0
Cc1ccc(CN2COc3ccc4c(-c5ccccc5)cc(=O)oc4c3C2)cc1,0,-,0,-,-,-
O=C1C2C3C=CC(CNS(=O)(=O)c4ccccc4[N+](=O)[O-])(O3)C2C(=O)N1c1ccccc1 (stereo unspecified),0,?,3.2µM,0,0,?
CCOC(=O)N1CCN(C(=O)c2cc(-c3ccc(OCC)cc3)nc3ccccc23)CC1,0,3.7µM,0,0,?,0
CCCCC(CC)C(=O)NCCCN1CCN(CCCNC(=O)C(CC)CCCC)CC1 (stereo unspecified),0,0,?,0,0,5.9µM
O=C(COC(=O)c1cccc(S(=O)(=O)N2CCc3ccccc3C2)c1)NCc1ccco1,?,0,28µM,0,0,0
CN(C)S(=O)(=O)c1cccc(NC(=S)Nc2cccc3cnccc23)c1,0,3.7µM,10µM,0,0,6.6µM
CCOc1ccccc1NC1(c2ccccc2)C(=O)c2ccccc2C1=O,0,-,0,-,-,-
CCc1ccc(NC(=O)c2cc3sc(Cl)cc3n2C)cc1,56.2µM,-,0,-,-,-
Cn1c2ccccc2c2nn(-c3ccccc3)c(=O)cc21,?,10µM,0,0,0,0
O=C(c1ccccc1)N1CCN(c2ccc(Cl)cc2)CC1,0,15µM,0,0,0,?
COc1ccc(-c2cc(C(=O)N3CCCC3)c3ccccc3n2)cc1,0,3.7µM,0,0,0,0
COc1ccc(N(CC(=O)NCc2ccco2)S(C)(=O)=O)cc1OC,0,-,0,0,0,-
N#CC(c1ccccn1)c1ncc(C(F)(F)F)cc1Cl (stereo unspecified),0,0,0,0,0,0
O=C(Nc1cccc(-c2cccc(Cl)c2)c1)C1CCN(Cc2ccon2)CC1,0,8.3µM,0,0,0,0
Cc1ccc(NC(=S)N/N=C/c2cccn2Cc2ccccc2F)cc1,0,?,0,0,0,9.28µM
Cc1ccc(-n2nc3c(N4CCC(C(=O)NC5CCCCC5)CC4)nnc(C)c3c2C)cc1,0,-,0,-,-,-
COc1ccc(CSc2nnnn2Cc2ccccc2)cc1OC,0,0,0,0,0,0
CC(C)Cn1c(SCC(=O)NCc2ccc(Cl)cc2)nnc1-c1cccc(S(=O)(=O)N2CCOCC2)c1,0,9.3µM,0,0,0,?
Cc1cccnc1CN1CCN(Cc2nc(Cc3cccc(F)c3)no2)CC1,0,0,0,0,0,?
COC(=O)C1=COC(C)C2CN3CCC4(C(=O)Nc5ccccc54)C3CC12 (stereo unspecified),0,?,0,0,0,0
C[C@]12CCC(=O)C=C1CC[C@H]1[C@@H]3CC[C@](O)(C(=O)CO)[C@@]3(C)C[C@H](O)[C@@]12F,-,?,-,-,-,0
Cc1ccc(-c2cn3nc(N4CCCC(C(=O)Nc5ccc(F)cc5)C4)sc3n2)cc1 (stereo unspecified),0,-,0,-,-,-
Cc1c(Nc2ncnc3c2cnn3-c2ccccc2)c(=O)n(-c2ccccc2)n1C,0,-,0,0.14µM,0,0
CC1(c2ccccc2)NC(=O)N(CC(=O)Nc2nc(-c3ccccn3)cs2)C1=O (stereo unspecified),0,?,0,0,0,0
O=C(O)c1cccc(NC(=O)c2ccccc2NC(=O)c2ccco2)c1,0,0,0,0,0,0
